Source: paper PMC7862700, “An all-to-all approach to the identification of sequence-specific readers for epigenetic DNA modifications on cytosine”

Tests used:
Assay in all cases: DAPPL (digital affinity profiling via proximity ligation, sequencing); 10 mM Tris-HCl pH 7.5, 50 mM NaCl, 1 mM DTT, 4% glycerol, room temperature, 30 min; GST-TFs on glutathione beads, 16-mer random dsDNA library, 0.1% formaldehyde crosslink after washing; high values mean tight binding
Settings in all cases: protein: recombinant; tags: N-terminal GST; dsDNA, one strand shown
ETV2 = molecular target: T1, ETV2 (Homo sapiens, UniProt O00321 1-342)
T1 sequence: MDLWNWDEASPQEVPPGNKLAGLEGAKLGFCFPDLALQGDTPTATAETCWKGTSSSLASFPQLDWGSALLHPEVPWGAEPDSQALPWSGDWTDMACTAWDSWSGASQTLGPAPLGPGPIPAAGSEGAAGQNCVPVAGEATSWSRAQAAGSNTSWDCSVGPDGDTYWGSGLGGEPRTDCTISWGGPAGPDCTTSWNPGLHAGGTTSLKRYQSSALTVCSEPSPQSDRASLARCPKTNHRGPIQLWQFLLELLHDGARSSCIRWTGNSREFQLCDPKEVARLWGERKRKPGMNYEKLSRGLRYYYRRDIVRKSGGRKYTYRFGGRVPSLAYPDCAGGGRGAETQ
Method in brief: (§1)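 A tag-only sample was pooled with DNA-barcoded human transcription factors that had been expressed in yeast as GST fusions and captured on glutathione beads. The pools were incubated for 30 min at room temperature with 200 nmole of a random double-stranded 16-mer DNA library in Tris/NaCl/DTT/glycerol buffer, then washed, crosslinked with 0.1% formaldehyde, proximity-ligated (BsaI/T4 ligase, 1 h, 37 °C), PCR-amplified and sequenced on an Illumina NextSeq500. Binding signal is each hexamer's read frequency for a factor divided by its frequency for the tag-only sample.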

ELF3 = molecular target: T2, ELF3 (Homo sapiens, UniProt P78545 1-371)
T2 sequence: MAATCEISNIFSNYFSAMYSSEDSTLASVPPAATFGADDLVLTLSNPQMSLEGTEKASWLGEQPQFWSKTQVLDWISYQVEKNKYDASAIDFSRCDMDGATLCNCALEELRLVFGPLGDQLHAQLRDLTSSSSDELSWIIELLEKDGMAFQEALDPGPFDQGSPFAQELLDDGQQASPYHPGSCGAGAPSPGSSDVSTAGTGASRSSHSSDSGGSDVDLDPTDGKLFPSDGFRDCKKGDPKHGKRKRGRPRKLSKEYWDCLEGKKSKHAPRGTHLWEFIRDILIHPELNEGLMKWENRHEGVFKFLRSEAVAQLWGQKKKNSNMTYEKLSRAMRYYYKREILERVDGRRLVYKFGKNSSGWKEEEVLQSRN
Method in brief: as §1

ETV1 = ETV1 (Homo sapiens, UniProt P50549 1-477)
Sequence of ETV1 (P50549 whole entry): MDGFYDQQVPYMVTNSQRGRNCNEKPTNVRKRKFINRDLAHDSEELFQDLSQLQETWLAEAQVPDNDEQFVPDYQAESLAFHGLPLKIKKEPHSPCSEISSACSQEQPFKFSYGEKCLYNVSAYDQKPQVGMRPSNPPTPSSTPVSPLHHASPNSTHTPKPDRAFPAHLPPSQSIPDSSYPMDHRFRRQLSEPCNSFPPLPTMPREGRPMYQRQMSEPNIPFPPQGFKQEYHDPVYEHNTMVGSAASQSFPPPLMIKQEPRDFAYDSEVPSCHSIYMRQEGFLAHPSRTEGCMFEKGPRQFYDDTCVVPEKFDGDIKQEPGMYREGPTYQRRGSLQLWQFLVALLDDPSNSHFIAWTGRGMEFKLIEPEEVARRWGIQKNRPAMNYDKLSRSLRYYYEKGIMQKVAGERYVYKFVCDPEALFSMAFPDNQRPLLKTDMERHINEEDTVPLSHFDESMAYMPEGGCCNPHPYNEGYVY
Method in brief: as §1

ERF = molecular target: T3, ERF (Homo sapiens, UniProt P50548 1-548)
T3 sequence: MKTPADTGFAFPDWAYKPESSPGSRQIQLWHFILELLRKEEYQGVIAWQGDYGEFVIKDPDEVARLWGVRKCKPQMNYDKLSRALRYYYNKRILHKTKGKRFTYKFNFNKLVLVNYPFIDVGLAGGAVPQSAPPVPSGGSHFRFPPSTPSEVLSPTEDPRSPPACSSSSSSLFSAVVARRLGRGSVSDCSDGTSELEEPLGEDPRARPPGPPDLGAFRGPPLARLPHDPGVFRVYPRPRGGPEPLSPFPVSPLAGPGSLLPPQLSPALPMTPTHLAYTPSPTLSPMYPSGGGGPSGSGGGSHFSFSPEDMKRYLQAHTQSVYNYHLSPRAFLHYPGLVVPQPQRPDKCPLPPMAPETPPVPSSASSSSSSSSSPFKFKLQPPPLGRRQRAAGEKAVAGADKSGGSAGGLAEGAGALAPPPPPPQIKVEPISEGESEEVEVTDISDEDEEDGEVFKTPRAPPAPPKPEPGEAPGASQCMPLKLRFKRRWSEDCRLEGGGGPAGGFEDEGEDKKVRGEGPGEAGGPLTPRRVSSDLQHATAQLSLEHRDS
Method in brief: as §1

ETV3L = molecular target: T4, ETV3L (Homo sapiens, UniProt Q6ZN32 1-361)
T4 sequence: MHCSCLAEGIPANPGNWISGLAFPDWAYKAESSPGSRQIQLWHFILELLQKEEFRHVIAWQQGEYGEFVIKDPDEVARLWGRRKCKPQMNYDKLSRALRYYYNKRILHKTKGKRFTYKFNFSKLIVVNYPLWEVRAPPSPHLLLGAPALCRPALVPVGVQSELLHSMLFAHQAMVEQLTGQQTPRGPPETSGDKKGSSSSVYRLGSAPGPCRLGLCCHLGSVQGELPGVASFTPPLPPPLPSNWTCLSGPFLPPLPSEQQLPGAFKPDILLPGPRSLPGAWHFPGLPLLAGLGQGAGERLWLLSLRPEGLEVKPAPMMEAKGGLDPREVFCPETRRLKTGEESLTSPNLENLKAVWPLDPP
Method in brief: as §1

ETS2 = molecular target: T5, ETS2 (Homo sapiens, UniProt P15036 1-469)
T5 sequence: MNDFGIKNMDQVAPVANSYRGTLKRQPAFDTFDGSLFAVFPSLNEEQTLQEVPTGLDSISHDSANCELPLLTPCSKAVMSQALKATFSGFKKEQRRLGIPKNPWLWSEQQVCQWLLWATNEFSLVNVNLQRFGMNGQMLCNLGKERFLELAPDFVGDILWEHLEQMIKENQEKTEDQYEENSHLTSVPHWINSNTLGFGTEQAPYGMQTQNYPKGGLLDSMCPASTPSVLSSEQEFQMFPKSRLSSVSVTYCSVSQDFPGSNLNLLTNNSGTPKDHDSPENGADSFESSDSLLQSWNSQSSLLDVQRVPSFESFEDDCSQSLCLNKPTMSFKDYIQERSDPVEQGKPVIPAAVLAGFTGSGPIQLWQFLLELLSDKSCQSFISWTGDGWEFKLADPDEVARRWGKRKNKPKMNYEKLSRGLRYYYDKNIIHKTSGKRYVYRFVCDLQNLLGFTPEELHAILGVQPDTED
Method in brief: as §1

SPDEF = molecular target: T6, SPDEF (Homo sapiens, UniProt O95238 1-335)
T6 sequence: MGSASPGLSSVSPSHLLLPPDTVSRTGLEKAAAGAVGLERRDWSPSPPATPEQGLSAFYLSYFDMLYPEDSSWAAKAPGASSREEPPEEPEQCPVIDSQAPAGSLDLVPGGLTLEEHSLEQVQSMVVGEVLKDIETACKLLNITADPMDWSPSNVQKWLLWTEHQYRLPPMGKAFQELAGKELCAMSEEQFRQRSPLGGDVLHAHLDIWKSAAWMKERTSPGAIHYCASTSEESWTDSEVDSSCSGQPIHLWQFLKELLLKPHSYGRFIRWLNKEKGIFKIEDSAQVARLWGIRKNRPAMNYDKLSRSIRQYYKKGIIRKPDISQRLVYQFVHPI
Method in brief: as §1

ETV7 = molecular target: T7, ETV7 (Homo sapiens, UniProt Q9Y603 1-341)
T7 sequence: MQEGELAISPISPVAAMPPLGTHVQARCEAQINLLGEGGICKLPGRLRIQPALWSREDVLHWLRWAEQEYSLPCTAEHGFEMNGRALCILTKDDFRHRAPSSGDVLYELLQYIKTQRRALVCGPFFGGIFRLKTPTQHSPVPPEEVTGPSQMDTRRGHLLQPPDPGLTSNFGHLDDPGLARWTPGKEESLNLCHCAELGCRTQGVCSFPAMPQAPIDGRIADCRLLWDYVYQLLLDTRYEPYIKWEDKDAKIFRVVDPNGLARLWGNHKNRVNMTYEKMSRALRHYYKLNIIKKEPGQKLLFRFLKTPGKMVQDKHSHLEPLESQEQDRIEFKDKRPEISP
Method in brief: as §1

ETV3 = molecular target: T8, ETV3 (Homo sapiens, UniProt P41162-2 1-143)
T8 sequence: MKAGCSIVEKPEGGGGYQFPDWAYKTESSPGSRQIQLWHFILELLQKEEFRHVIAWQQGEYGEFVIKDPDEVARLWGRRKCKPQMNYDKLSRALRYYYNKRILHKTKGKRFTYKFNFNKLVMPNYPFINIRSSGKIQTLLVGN
Method in brief: as §1

ETV6 = ETV6 (Homo sapiens, UniProt P41212 1-452)
Sequence of ETV6 (P41212 whole entry): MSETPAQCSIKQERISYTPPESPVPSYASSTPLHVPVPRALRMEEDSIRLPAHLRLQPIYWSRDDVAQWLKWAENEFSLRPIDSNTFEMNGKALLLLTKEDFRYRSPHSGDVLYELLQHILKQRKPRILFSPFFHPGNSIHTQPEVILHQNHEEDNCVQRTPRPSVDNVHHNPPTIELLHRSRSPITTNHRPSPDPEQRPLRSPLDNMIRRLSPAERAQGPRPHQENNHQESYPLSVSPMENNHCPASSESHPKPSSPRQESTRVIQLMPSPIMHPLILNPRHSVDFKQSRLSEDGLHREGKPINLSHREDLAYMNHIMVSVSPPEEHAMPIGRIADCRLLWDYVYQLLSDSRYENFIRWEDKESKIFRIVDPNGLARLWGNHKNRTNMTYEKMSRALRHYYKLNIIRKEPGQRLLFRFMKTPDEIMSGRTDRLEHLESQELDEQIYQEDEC
Method in brief: as §1

TCATGT
binding signal (ETV2): 1.15 fold enrichment (6-mer frequency, TF over GST control)
binding signal (ELF3): 1.04 fold enrichment (6-mer frequency, TF over GST control)
binding signal (ETV1): 1.27 fold enrichment (6-mer frequency, TF over GST control)
binding signal (ERF): 1.13 fold enrichment (6-mer frequency, TF over GST control)
binding signal (ETV3L): 1.15 fold enrichment (6-mer frequency, TF over GST control)
binding signal (ETS2): 1.11 fold enrichment (6-mer frequency, TF over GST control)
binding signal (SPDEF): 1.12 fold enrichment (6-mer frequency, TF over GST control)
binding signal (ETV7): 1.15 fold enrichment (6-mer frequency, TF over GST control)
binding signal (ETV3): 1.14 fold enrichment (6-mer frequency, TF over GST control)
binding signal (ETV6): 1.08 fold enrichment (6-mer frequency, TF over GST control)
